Calls of active or inactive are those of the source. Unless noted, how the calls were made is not given here.
Legend:
[1] = compounds binding Alexa647 anti-His antibody – biochemical, small-molecule microarray, 635 nm fluorescence, artefact control for SMM control protein annotation, primary screen (AID 1128); settings: higher = more signal;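 further: score merges feature fluorescence with signal-to-noise for each printed compound spot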
[2] = test system: Human papillomavirus type 1a E7 protein (residues 1-88); experiment: HPV1a E7 small-molecule binders, primary screen, biochemical, small-molecule microarray, residues 1-88, 635 nm (AID 1129); settings: small-molecule microarray binding, fluorescence 635 nm; higher = more signal
[3] = target: Focal adhesion kinase 1 (Homo sapiens) (UniProt Q05397); experiment: PTK2 protein binding on printed compound slides – biochemical, small-molecule microarray, 635/667 nm fluorescence, BSA, DTT, primary screen (AID 1130); settings: 635 nm fluorescence, higher = more signal;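 further: composite of spot emission at 667 nm and signal to noise over triplicate slides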
[4] = test system: Fibrinogen (Alexa647-labelled); experiment: Alexa647-fibrinogen binding to printed small molecules – biochemical, small-molecule microarray, 635/667 nm fluorescence, artefact control for SMM control-protein annotation, profiling panel (AID 1131); settings: fibrinogen-A647 binding fluorescence, higher = more signal;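 further: z-score merges 667 nm fluorescence with per-spot signal-to-noise over triplicate slides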
[5] = target: Follistatin (Homo sapiens) (UniProt P19883); experiment: FST protein binding to printed compounds – biochemical, small-molecule microarray, 635/667 nm fluorescence, primary screen (AID 1132); settings: 635 nm fluorescence, higher = more signal
[6] = target: Fibroblast growth factor 2 (Homo sapiens) (UniProt P09038); experiment: basic fibroblast growth factor binding to printed compounds – biochemical, small-molecule microarray, 635/667 nm fluorescence, primary screen (AID 1133); settings: FGF2, fluorescence 635/667, higher = more signal
[7] = JC-1 mitochondrial potential readout, lung cancer cells – cell-based, A549, JC-1 fluorescence, basal, 24 h, 100 nL, profiling panel (AID 1138); settings: higher = more signal;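 further: A549 lung adenocarcinoma cells under basal conditions with no added stimulus; test concentration not given here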
[8] = test system: Lefty1; experiment: Lefty1 protein binding to printed compounds – biochemical, small-molecule microarray, 635/667 nm fluorescence, primary screen (AID 1139); settings: fluorescence 635/667, higher = more signal
[9] = test system: wheat germ agglutinin (Triticum aestivum), Alexa647-labelled; experiment: Alexa647-WGA lectin binding to printed small molecules – biochemical, small-molecule microarray, 635/667 nm fluorescence, artefact control for SMM control-protein annotation, profiling panel (AID 1140); settings: WGA-A647 binding, 635 nm fluorescence, higher = more signal;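 further: score merges 667 nm feature emission with signal to noise over triplicate slides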
[10] = target: Luciferin 4-monooxygenase (Photinus pyralis) (UniProt P08659); experiment: inhibition of purified Photinus pyralis luciferase – biochemical, luminescence, purified enzyme, 2006 set, primary screen (AID 1141); settings: purified firefly luciferase, SteadyGlo luminescence, 30 min; higher = more signal, called active from +8 up or from −8 down;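 further: cell-free assay with purified firefly luciferase at 100 ng per well in PBS; test concentration not given here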
[11] = test system: Wnt5a (protein binding on small-molecule microarray); experiment: small molecules binding Wnt5a protein – biophysical, small-molecule microarray, 635/667 nm fluorescence, primary screen (AID 1142); settings: 635 nm fluorescence, higher = more signal;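 further: fluorescence read at 667 nm with signal to noise per printed feature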
[12] = ATP-based viability of Huh7 replicon cells – cell-based, CellTiter-Glo luminescence, basal, 48 h, cytotoxicity control for HCV replication inhibitor project, primary screen (AID 1143); settings: higher = more signal, called active from +8 up or from −8 down;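 further: Huh7 hepatoma cells carrying a hepatitis C replication reporter with no stimulus; test concentration not given here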
[13] = Pseudomonas biofilm growth suppression – PAO1 strain, BacTiter-Glo luminescence, LB-PBS, primary screen (AID 1144); settings: P. aeruginosa PAO1 biofilm, 12 h, higher = more signal
[14] = basal CRE-LacZ reporter activity in PC12 – cell-based, unstimulated, primary screen (AID 1145); settings: no forskolin, luminescence, 4.5 h, higher = more signal, called active from +8 up or from −8 down
[15] = forskolin-driven CRE-LacZ activity in PC12 – cell-based, CRE-LacZ reporter, forskolin-stimulated, primary screen (AID 1146); settings: luminescence, 4.5 h, higher = more signal, called active from +8 up or from −8 down;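 further: PC12 cells with 6xCRE LacZ reporter stimulated by forskolin 10 µM; beta-galactosidase reporter signal reflecting CREB driven transcription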
[16] = target: Streptavidin (Streptomyces avidinii) (UniProt P22629); experiment: compounds binding control protein streptavidin – biophysical, small-molecule microarray, 635/667 nm fluorescence, artefact control for SMM compound annotation, primary screen (AID 1147); settings: higher = more signal;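 further: signal reflects streptavidin binding to arrayed compounds as a control protein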
[17] = probe aInhba binding on compound microarray – biochemical, small-molecule microarray, 635/667 nm fluorescence, primary screen (AID 1148); settings: higher = more signal;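 further: score merges 667nm spot fluorescence with signal-to-noise for antibody binding to printed compounds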
[18] = target: Torsin-1A (Homo sapiens) (UniProt O14656); experiment: TOR1A wild-type binding on microarray – cell lysate, small-molecule microarray, lysate, 635/667 nm, primary screen (AID 1149); settings: COS7 hTOR1A-WT lysate, 635 nm fluorescence, higher = more signal
[19] = target: Torsin-1A (Homo sapiens) (UniProt O14656); experiment: torsin A mutant lysate binding on microarrays – cell lysate, small-molecule microarray, COS7 lysate, 635/667 nm fluorescence, primary screen (AID 1150); settings: COS7 hTOR1A mutant lysate, 635 nm fluorescence, higher = more signal;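 further: score pools 667 nm emission and signal to noise measuring lysate protein binding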
[20] = test system: Sonic hedgehog protein (Shh); experiment: Sonic hedgehog microarray binding compounds – biochemical, small-molecule microarray, 635/667 nm fluorescence, primary screen (AID 1151); settings: 635 nm fluorescence, higher = more signal;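 further: Shh protein binding to compounds spotted on small-molecule microarray slides; score combines spot fluorescence intensity with signal-to-noise across triplicate slides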

Chain of Torsin-1A (Homo sapiens) (O14656 whole entry, looked up): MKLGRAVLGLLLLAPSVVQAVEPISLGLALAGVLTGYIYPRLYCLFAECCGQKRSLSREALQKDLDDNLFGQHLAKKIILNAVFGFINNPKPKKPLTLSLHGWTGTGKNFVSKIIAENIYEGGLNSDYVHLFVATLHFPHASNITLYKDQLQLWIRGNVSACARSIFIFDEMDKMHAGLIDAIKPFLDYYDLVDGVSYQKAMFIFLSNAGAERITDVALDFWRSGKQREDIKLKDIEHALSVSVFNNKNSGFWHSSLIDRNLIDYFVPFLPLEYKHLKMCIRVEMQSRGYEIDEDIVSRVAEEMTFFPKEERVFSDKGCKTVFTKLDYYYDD
Chain of Luciferin 4-monooxygenase (Photinus pyralis) (P08659 whole entry, looked up): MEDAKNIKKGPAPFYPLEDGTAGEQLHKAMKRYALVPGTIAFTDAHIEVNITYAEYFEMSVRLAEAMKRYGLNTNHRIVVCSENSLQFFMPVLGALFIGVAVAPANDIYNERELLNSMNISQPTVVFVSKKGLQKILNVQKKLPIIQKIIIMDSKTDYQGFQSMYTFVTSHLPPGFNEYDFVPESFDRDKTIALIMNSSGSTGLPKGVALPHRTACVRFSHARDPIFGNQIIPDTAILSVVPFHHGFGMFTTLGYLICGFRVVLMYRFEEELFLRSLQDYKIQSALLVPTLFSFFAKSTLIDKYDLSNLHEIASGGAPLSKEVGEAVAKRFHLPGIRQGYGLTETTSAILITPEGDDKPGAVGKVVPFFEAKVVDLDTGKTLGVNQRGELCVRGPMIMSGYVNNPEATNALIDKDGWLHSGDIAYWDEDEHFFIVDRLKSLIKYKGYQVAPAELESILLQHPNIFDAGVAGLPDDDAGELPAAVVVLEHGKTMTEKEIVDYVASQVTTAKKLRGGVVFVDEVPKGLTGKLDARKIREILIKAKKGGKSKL
Chain of Focal adhesion kinase 1 (Homo sapiens) (Q05397 whole entry, looked up): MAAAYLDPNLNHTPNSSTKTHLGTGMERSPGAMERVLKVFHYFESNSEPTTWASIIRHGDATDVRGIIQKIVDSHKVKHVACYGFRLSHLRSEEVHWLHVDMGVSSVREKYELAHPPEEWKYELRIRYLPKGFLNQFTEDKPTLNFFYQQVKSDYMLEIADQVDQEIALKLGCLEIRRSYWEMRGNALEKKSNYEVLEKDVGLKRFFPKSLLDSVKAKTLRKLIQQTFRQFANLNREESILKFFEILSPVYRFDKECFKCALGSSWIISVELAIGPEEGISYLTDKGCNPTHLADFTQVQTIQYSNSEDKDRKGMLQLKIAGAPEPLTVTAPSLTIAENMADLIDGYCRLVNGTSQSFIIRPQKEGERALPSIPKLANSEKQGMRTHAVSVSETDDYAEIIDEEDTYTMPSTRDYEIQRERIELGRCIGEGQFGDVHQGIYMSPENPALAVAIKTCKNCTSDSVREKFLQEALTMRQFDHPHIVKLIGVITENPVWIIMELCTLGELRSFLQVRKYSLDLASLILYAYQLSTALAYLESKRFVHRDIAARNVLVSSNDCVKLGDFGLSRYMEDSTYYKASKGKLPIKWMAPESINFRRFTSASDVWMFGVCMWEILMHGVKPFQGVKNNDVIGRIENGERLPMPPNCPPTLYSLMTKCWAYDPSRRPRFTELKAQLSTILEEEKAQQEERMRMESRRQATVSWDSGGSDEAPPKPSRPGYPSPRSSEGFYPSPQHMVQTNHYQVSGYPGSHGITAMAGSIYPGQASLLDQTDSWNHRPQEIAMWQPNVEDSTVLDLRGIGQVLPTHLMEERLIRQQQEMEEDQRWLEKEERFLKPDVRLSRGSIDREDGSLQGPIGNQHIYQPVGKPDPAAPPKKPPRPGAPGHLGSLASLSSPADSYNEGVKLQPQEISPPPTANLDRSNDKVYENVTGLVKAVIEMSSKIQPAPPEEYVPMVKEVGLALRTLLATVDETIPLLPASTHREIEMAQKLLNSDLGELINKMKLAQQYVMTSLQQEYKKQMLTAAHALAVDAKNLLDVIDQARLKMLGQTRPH
Chain of Follistatin (Homo sapiens) (P19883 whole entry, looked up): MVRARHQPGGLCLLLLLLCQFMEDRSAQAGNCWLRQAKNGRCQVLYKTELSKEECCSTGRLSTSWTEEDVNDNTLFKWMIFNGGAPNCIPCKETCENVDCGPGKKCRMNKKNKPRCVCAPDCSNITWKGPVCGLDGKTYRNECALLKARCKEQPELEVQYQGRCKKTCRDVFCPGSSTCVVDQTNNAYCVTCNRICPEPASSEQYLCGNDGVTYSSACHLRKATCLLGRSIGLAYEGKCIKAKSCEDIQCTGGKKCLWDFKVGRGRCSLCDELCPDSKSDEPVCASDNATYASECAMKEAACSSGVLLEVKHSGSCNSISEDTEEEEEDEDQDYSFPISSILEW
Chain of Fibroblast growth factor 2 (Homo sapiens) (P09038 whole entry, looked up): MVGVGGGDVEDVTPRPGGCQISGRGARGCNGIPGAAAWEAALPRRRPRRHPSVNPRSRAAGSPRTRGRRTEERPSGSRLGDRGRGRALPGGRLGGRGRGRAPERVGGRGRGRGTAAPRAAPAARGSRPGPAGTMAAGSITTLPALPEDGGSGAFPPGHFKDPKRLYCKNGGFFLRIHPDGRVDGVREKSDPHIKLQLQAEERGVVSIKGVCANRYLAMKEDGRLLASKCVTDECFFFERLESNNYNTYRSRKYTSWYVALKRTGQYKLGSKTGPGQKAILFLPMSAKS
Chain of Streptavidin (Streptomyces avidinii) (P22629 whole entry, looked up): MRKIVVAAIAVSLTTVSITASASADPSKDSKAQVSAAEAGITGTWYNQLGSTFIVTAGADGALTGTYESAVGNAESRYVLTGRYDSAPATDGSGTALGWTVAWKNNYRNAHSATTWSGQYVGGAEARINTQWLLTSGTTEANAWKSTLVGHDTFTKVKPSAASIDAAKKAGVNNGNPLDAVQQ

| Structure (SMILES) | composite z-score [1] | composite z-score [2] | composite z-score [3] | composite z-score [4] | composite z-score [5] | composite z-score [6] | z-score [7] | composite z-score [8] | composite z-score [9] | z-score [10] | composite z-score [11] | z-score [12] | z-score [13] | z-score [14] | z-score [15] | composite z-score [16] | composite z-score [17] | composite z-score [18] | composite z-score [19] | composite z-score [20] |
| --- | --- | --- | --- | --- | --- | --- | --- | --- | --- | --- | --- | --- | --- | --- | --- | --- | --- | --- | --- | --- |
| COC(=O)[C@@H]1CC[C@@H](C)[C@H](c2ccc(Br)cc2)N1 | 0.949 | 0.0613 | 0.867 | 0.689 | -0.177 | -0.0826 | 0.864 | -0.0352 | 0.0075 | -0.482 (inactive) | -0.0771 | -1.09 (inactive) | 0.328 (inactive) | -0.258 (inactive) | -1.02 (inactive) | -0.165 | -0.249 | 0.303 | 0.145 | -0.139 |
| Cc1cc2c(nc1C)CCCN2CC(O)CN1CCCc2nc(C)c(C)cc21 | 1.92 | -0.0317 | 0.281 | -0.575 | 0.817 | 1.06 | -0.685 | 0.454 | 0.562 | 0.723 (inactive) | 0.424 | 0.135 (inactive) | 0.051 (inactive) | -0.704 (inactive) | -0.875 (inactive) | 0.209 | 0.141 | 0.482 | 1.95 | 0.639 |
| CCCNC(=O)OC[C@H]1O[C@H](CCON=C(C)C)C=C[C@@H]1Oc1ccc(OC)cc1 | 1.82 | -0.124 | 0.105 | 0.448 | -0.132 | -0.245 | -0.218 | 0.0114 | -0.0321 | -0.129 (inactive) | -0.0092 | 0.599 (inactive) | -0.523 (inactive) | -0.152 (inactive) | -0.315 (inactive) | 0.102 | -0.0791 | -0.0198 | -0.0963 | -0.318 |
| CC(CCN1CCc2nc(-c3ccccc3)c(-c3ccccc3)cc2C1)=NOC[C@@H](O)COCc1ccco1 | 0.567 | 0.697 | 0.475 | 0.19 | 1.15 | 0.496 | 2 | 1.03 | 0.679 | -1.46 (inactive) | 0.133 | 0.42 (inactive) | -0.255 (inactive) | -0.878 (inactive) | -0.724 (inactive) | 0.526 | -0.0589 | 1.15 | 1.25 | 1.31 |
| COc1cccc([C@H]2Oc3ccc(OC)cc3C(=NO[C@@H](C)c3cn([C@H](CO)Cc4ccccc4)nn3)[C@@H]2O)c1 | -2.13 | -0.92 | -0.104 | 0.778 | -0.476 | 0.109 | -1.09 | 0.102 | 0.305 | -0.0592 (inactive) | -0.353 | -0.404 (inactive) | 0.0128 (inactive) | 6.77 (inactive) | 0.661 (inactive) | 0.326 | -0.0986 | -0.44 | -0.137 | -0.243 |
| COc1ccc(C#C[C@@H]2C=C[C@H](OC(C)=O)[C@@H](COC(C)=O)O2)cc1 | 1.01 | 0.282 | 0.0919 | 0.0177 | 0.567 | 0.183 | 0.0859 | 0.649 | 0.217 | -1.06 (inactive) | 0.392 | -3.46 (inactive) | 0.132 (inactive) | 0.291 (inactive) | 1.08 (inactive) | 0.271 | 0.0442 | 0.244 | 0.267 | 0.882 |
| Cc1ccc(S(=O)(=O)OC[C@H]2CN3[C@H](c4ccc(Br)cc4)[C@@H](C)CC[C@H]3C(=O)O2)cc1 | 0.924 | 0.269 | 0.0817 | 0.596 | 1.1 | 1.45 | 1.78 | 0.198 | 0.11 | -0.849 (inactive) | 0.114 | -1.25 (inactive) | -1.43 (inactive) | 2.01 (inactive) | 0.535 (inactive) | 0.487 | -0.128 | 0.782 | 0.44 | 0.362 |
| CCC=CCCC(OC(=O)c1ccc(Br)cc1)C1=CCCCC1=O (stereo not given) | 0.164 | 1.17 | 0.408 | -0.997 | 1.11 | 0.584 | -0.158 | 0.876 | 0.485 | 0.0771 (inactive) | -0.0451 | -1.29 (inactive) | 1.45 (inactive) | -0.158 (inactive) | 3.09 (inactive) | 0.148 | -0.195 | 1.08 | 1.87 | 1.46 |
| CCOC(=O)NN=C1C[C@@H](O)[C@@H](O)[C@@H]2[C@@H]3C(=O)N(c4cccc(Oc5ccccc5)c4)C(=O)[C@@H]3CC[C@@H]12 | -0.103 | 0.45 | 0.0767 | 0.681 | -0.445 | -0.248 | -0.44 | -0.318 | 0.327 | 0.607 (inactive) | 0.0449 | -1.49 (inactive) | 0.362 (inactive) | -0.201 (inactive) | -0.252 (inactive) | -0.343 | -0.178 | 0.986 | 0.139 | -0.438 |

From PubChem BioAssay
